# D2 PAM-1 – potentiates the human D2 dopamine receptor allosterically. P14416. DiscoveRx D2 beta-arrestin cells, luminescence, 90 min; 100% = 57 uM dopamine signal. potentiation, % (concentration not given with the values). 360,000 compounds, 0.23% hits; in the data active = potentiation above about 50%; inconclusive = mostly about 30% to 49%
#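 D2 cells co-treated with compound plus 50 nM dopamine (EC20) for 90 min at 37 deg C to detect potentiation. Beta-arrestin recruitment was read as enzyme-fragment luminescence after 1 h at ambient temperature. Full response was set by 57 uM dopamine.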
# D2 PAM-2 – positively modulates the human D2 dopamine receptor allosterically | P14416 | HEK293 T-REx D2, calcium flux, EC20 dopamine potentiation | potentiation, % at 10 µM | 340,000 compounds, 0.34% hits;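 active = potentiation over 3 SD above the plate norm, cut at about 30% in these data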; also: 0% is about no effect
#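 Using a no-wash calcium dye in inducible, force-coupled HEK293 Trex cells expressing D2, we tracked fluorescence each second for 180 s after compound, then for 180 s after EC20 dopamine to detect augmented signalling.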
# D2 antagonist – antagonists of human D2 dopamine receptor. P14416. HEK293 TREx D2 cells, calcium flux, dopamine EC80. AID 485344. 340,000 compounds, 2% hits. inhibition, % at 10 µM; in the data active = inhibition above about 30%; inactive = below that, where a call was filed; also: 0% is about no effect
#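 Inhibition of EC80 dopamine-driven calcium flux, recorded kinetically, defines activity here; cells are a tetracycline-induced HEK293 T-REx line expressing force-coupled D2.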
# D2 ag-1 – human D2 receptor agonism in beta-arrestin assay. P14416. DiscoveRx PathHunter D2 beta-arrestin, luminescence, 90 min; 100% = 57 uM dopamine signal. activation, % (concentration not given with the values). 360,000 compounds, 0.084% hits; in the data active = activation above about 40%; inconclusive = between about 15% and that limit
#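 DiscoveRx PathHunter D2 beta-arrestin cells (2,100/well) attached overnight, then compound-stimulated 90 min at 37 C in HBSS/10 mM HEPES/0.1% Tween-20 buffer; beta-galactosidase complementation read by luminescence after 1 h at ambient temperature. Dopamine 57 uM final (EC100) as control.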
# D2 ag-2 – agonists of human D2 dopamine receptor; P14416; HEK293 T-REx D2 cells, calcium flux agonist mode; activation, % at 2 µM; 340,000 compounds, 0.53% hits; AID 485358;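 active = activation over 3 SD above normal in the single-dose calcium agonist read, cut at about 30% in these data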; also: 0% is about no effect
#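 Tetracycline-induced HEK293 T-REx cells with force-coupled D2 receptor, plated overnight at 30 C, loaded with no-wash calcium dye. After a 10 s baseline, compound was pin-added and calcium flux read kinetically for 180 s; calcium rises flagged agonists.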
# D3 arrestin ag – confirmation of human D3 dopamine receptor agonists, beta-arrestin; shares compounds with D2 ag-2; DiscoveRx D3 beta-arrestin cells, luminescence, 90 min; Potency, µM (highest dose often 76.9 µM), for inactives: at the highest dose activation, actives largely listed as activators; 2,300 compounds, 4% hits;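 also: potency is read from the fitted curve at half-maximal effect; 100% = dopamine control response; nearly all actives have a fitted effect of over 70% in size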
# Target sequence (P35462 whole entry, looked up): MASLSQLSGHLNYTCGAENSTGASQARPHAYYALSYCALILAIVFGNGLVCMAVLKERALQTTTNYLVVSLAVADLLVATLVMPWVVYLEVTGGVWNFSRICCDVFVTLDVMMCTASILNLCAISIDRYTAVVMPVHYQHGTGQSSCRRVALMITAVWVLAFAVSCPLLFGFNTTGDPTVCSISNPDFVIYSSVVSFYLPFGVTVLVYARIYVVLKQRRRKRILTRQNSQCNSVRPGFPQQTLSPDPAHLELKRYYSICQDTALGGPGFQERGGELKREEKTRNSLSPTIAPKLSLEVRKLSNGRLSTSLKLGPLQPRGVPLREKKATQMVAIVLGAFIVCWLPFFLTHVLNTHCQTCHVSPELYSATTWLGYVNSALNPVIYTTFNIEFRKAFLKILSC
# D2 ag-3 – D2 receptor agonism, beta-arrestin counterscreen | shares compounds with D2 ag-2 | DiscoveRx PathHunter D2 beta-arrestin, luminescence, 90 min; response scale: percent relative to full dopamine signal | Potency, µM (titrated, usually from 76.9 µM), for inactives: at the top dose activation, usual class: activators | 2,300 compounds, 5.9% hits; also: potency is read from the fitted curve at half-maximal effect; % of control where 0% means no effect; nearly all actives have a fitted effect of over 70% in size
# An asterisk follows results filed as active; u = inconclusive; x = not tested or not shown. Rows were chosen to be rich in hits. Some 2.4% of all compounds tested hit in one or more screens of this group. Unless noted, calls follow the shape of the dose curve; as a rule, active = well fitted activation curve with a large enough effect; inconclusive = small, poorly fitted or top-dose-only effect; inactive = flat fitted curve, though single readings scatter.
SMILES,D2 PAM-1,D2 PAM-2,D2 antagonist,D2 ag-1,D2 ag-2,D3 arrestin ag,D2 ag-3
CC(C)NCC1CCc2cc(CO)c([N+](=O)[O-])cc2N1 (stereo not drawn),-32,-22,-1,-5,42*,-8%,-2%
COC(=O)c1ccc(S(=O)(=O)NCCSc2nnc3c4ccccc4n(C)c3n2)cc1,-8,6,28,-1,-1,17%,9%
O=S(=O)(NCC(c1ccc2c(c1)OCO2)N1CCN(c2ccccc2)CC1)c1ccccc1 (stereo not drawn),10,-28,80*,u,71*,13%,u
CCOc1ccc(N2CC(NC(=O)c3ccc(S(=O)(=O)N4CCOCC4)cc3)CC2=O)cc1 (stereo not drawn),x,19,x,x,1,x,x
O=C(Cn1c(=O)oc2ccccc21)NCc1ccc(Cl)cc1,x,4,x,x,0,x,x
CC(=O)c1ccc(NC(=O)Cn2cnc(S(=O)(=O)N3CCc4ccccc43)c2)cc1,10,-29,-2,-3,54*,-3%,-2%
Cc1ccc(S(=O)(=O)N(CCc2ccccc2)CC(=O)Nc2cc(C)ccc2C)cc1,x,-2,x,x,0,x,x
Cc1cccc(S(=O)(=O)NC(=O)C2(C)CCN2C(=O)c2ccccc2)c1 (stereo not drawn),-3,x,x,-4,x,x,x
CCCCNc1nc2ccccc2c2nc(-c3ccccc3)nn12,x,3,x,x,x,x,x
Cc1cccnc1Oc1ncccc1N,-3,x,x,-2,x,x,x
CC(C)OC(=O)C(CC(=O)O)NCc1ccccc1 (stereo not drawn),-2,4,68*,-1,-1,-8%,-4%
COc1ccc(-n2c(Cc3cccn3C)nnc2SCC(=O)N2CCC(C)CC2)cc1,-1,-6,-13,-3,-1,x,x
CCc1nn2c(=O)cc(COc3ccc(/C=C(\C#N)C(=O)Nc4ccc(F)cc4)cc3OC)nc2s1,x,6,x,x,-1,x,x
Cc1cc2nc(NC(=O)C3(C)CCN3C(=O)C(C)C)[nH]c2cc1C (stereo not drawn),0,x,x,10,x,x,x
CCc1nc2nc(C)c(NS(=O)(=O)c3ccc(F)cc3)c(=O)n2[nH]1,-1,30,2,3,-2,x,x
O=C(NC(=S)Nc1ccc(CN2CCOCC2)cc1)c1ccccc1[N+](=O)[O-],-1,x,x,-1,x,-21%,-1%
OC(COC(c1ccc(Cl)cc1)c1ccc(Cl)cc1)CN1CCN(c2ccccn2)CC1 (stereo not drawn),-17,-20,-4,-1,42*,-7%,6%
Cc1cc(=O)n2nc(N3CCC(C(=O)NCCc4ccc(Cl)cc4)CC3)sc2n1,-3,-12,-20,0,43*,10%,6%
CCC(C)Nc1ccc(NC(C)CC)cc1 (stereo not drawn),-2,0,-10,7,1,1%,14%
CCCN1CCN(CCCNC(=O)c2ccc3c(=O)n(CCc4ccccc4)c(=O)[nH]c3c2)CC1,6,-23,31*,9,68*,-3%,17%
CCOC(=O)N1CCC(NC(=O)CCS(=O)(=O)c2ccc3c(c2)CCN3C(=O)CC)CC1,4,-21,73*,u,66*,12%,u
COc1cccc(CNc2cc(C)nc3nc(-c4ccc(C)cc4)nn23)c1,x,-9,x,x,-2,x,x
COC(=O)c1ccc(Cl)cc1NC(=O)N1CCC(CN2CCC(C)CC2)CC1,x,-10,x,x,1,x,x
Cc1c(C(=O)N2CCN(Cc3ccc4c(c3)OCO4)CC2)sc2ncnc(N3CCN(c4ccccc4F)CC3)c12,7,x,x,u,x,23%,u
CC(C)(C)CC(C)(C)N=C1NS(=O)(=O)c2cc([N+](=O)[O-])ccc21,29,8,15,u,1,x,x
SMILES,D2 PAM-1,D2 PAM-2,D2 antagonist,D2 ag-1,D2 ag-2,D3 arrestin ag,D2 ag-3
CS(=O)(=O)NC1CCN(Cc2ccccc2)CC1,-9,-6,29,-1,0,x,x
Cc1cc(=O)n(Cc2c(F)cccc2Cl)c2c1c(C)nn2-c1cccc(F)c1,x,3,x,x,-1,x,x
CCCOc1ccc(C(=O)N2CCN(c3ccc(N)cc3Cl)CC2)cc1,-3,-5,2,-3,31*,-3%,2%
CC(=O)N1CCC(N2CCN(c3ccccc3F)CC2)CC1,2,-20,71*,41*,75*,u,u
CN(C)S(=O)(=O)c1ccc(Cl)c(NC(=O)CN2CCc3ccccc3C2)c1,16,-25,87*,64*,61*,10µM*,14µM*
COc1ccc(CCNS(=O)(=O)c2ccc(C3CNC(=O)C3)cc2)cc1OC (stereo not drawn),3,x,x,0,x,x,x
COc1cc2c(cc1OC)C(=O)C(c1ccc3c(c1)OCO3)CC2 (stereo not drawn),-3,x,x,-3,x,x,x
CC1(C)C(C=C(Cl)Cl)C1C(=O)N1CCN(Cc2ccccc2)CC1 (stereo not drawn),u,-23,78*,u,70*,u,18µM*
CCOc1ccc(-c2nc3c(c(SCC(=O)N4CCCCC4)n2)Cc2cccc(OC)c2O3)cc1,x,9,x,x,0,x,x
CCOC(=O)/C=C/C(=O)OCc1csc(CC(=O)Nc2ccccc2C)n1,8,-2,-2,-7,1,x,x
CCOc1cc(N2CCOCC2)c(OCC)cc1NC(=O)COc1cccc(CC)c1,1,14,-34,-2,0,-9%,2%
COCCn1c(SCC(=O)Nc2cccnc2Cl)nc2ccccc21,-2,x,x,-2,x,x,x
CCOc1ccc(C(=O)C(CCC(CN(C)C)C(=O)c2ccc(OCC)cc2)CN(C)C)cc1 (stereo not drawn),-11,16,37*,-1,3,-17%,-3%
CCOC(=O)C1CCCN(C(=O)Cn2nc(C)c3c(C)n(-c4ccccc4)nc3c2=O)C1 (stereo not drawn),-6,3,-7,-3,25,-10%,-7%
O=S(=O)(Cc1ccccc1)N1CCC(N2CCN(c3ccccc3)CC2)CC1,-4,-19,89*,u,83*,u,u
Cc1ccc(S(=O)(=O)N(Cc2cccnc2)Cc2cc3ccccc3[nH]c2=O)cc1,4,3,94*,-2,0,-2%,1%
CCOc1ccc(S(=O)(=O)NCCc2csc3nc(-c4cccc(C)c4)nn23)cc1,x,0,x,x,0,x,x
